The values below come from PubChem BioAssay (NCI).

The structures appear in SMILES notation. The panel holds about 79,000 compounds, 15% with a hit somewhere; the sample as a whole holds those more often. Values without a mark were called inactive. Active and inactive are the calls of the source. Cut-off read from the data, not from the text of the source: active = growth inhibition above about 70%; inactive = the rest.

The nature of experiment [1]: NCI Yeast Anticancer Drug Screen. Data for the rad50 strain (AID 155).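 Note: 0% = growth of vehicle-only cultures of the same strain.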 The following applies: S. cerevisiae rad50 strain growth inhibition, active compounds read high. The procedure, abridged: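 Inhibition values express reduced yeast growth in compound-treated cultures relative to vehicle-treated controls.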
The nature of experiment [2]: NCI Yeast Anticancer Drug Screen. Data for the mec2-1 strain (AID 157). Conditions: S. cerevisiae mec2-1 strain, active compounds read high. The procedure, abridged: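 Compounds were applied to mec2-1 yeast cells. Their growth was then compared with that of vehicle-treated cultures to give growth inhibition.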
Experiment [3] in a line: NCI Yeast Anticancer Drug Screen. Data for the sgs1 mgt1 strain (AID 161).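 Note: 0% = growth of cultures given vehicle only.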 Conditions: S. cerevisiae sgs1 mgt1 strain, active compounds read high. The procedure, abridged:
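Yeast cells carrying a defined DNA-repair defect were exposed to test compounds. Growth inhibition was measured relative to vehicle-treated controls.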

The nature of experiment [4]: NCI Yeast Anticancer Drug Screen. Data for the cln2 rad14 strain (AID 165).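 Note: 0% = growth equal to vehicle treated cultures.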 The following applies: S. cerevisiae cln2 rad14 strain, active compounds read high. Summed up: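 Strain: cln2 rad14 yeast, altered in cell cycle control and DNA damage repair. Read-out: growth inhibition vs vehicle.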
A short description of experiment [5]: NCI Yeast Anticancer Drug Screen. Data for the bub3 strain (AID 167). The following applies: S. cerevisiae bub3 mutant strain, active compounds read high. Summed up:
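Steps: expose the mutant yeast strain to compound; grow alongside vehicle-treated cultures; measure growth; express inhibition against the vehicle cultures.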

Experiment [6] can be described thus: NCI Yeast Anticancer Drug Screen. Data for the mlh1 rad18 strain (AID 175). The following applies: S. cerevisiae mlh1 rad18 strain growth inhibition, active compounds read high. The procedure, abridged:
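A repair-deficient yeast strain is exposed to test compound, and growth is scored relative to vehicle-treated controls.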

[7] abbreviates: at 5.0 µM (retest, dose inferred, filed as 0.5).
[8] abbreviates: at 50.0 µM (retest, dose inferred, filed as 5.0).

As to `CCCCN(CCCC)CC(O)c1ccc2cc(Cl)c3ccccc3c2c1` (stereo not given), the growth inhibition was 53% in experiment [1] (setting [7]); 99% (active) in experiment [1] (setting [8]); 99.6% (active) in experiment [1] (at 50.0 µM); 40% in experiment [2] (setting [7]); 100% (active) in experiment [2] (setting [8]); 99.7% (active) in experiment [2] (at 50.0 µM). In addition, the growth inhibition is 85% (active) in experiment [3] (setting [7]); 100% (active) in experiment [3] (setting [8]); 99.5% (active) in experiment [3] (at 50.0 µM); 41% in experiment [4] (setting [7]); 99% (active) in experiment [4] (setting [8]); 99.4% (active) in experiment [4] (at 50.0 µM). Moreover, the growth inhibition in experiment [5] (setting [7]) was 57%; in experiment [5] (setting [8]), 99% (active); in experiment [5] (at 50.0 µM), 92.2% (active); in experiment [6] (setting [7]), 63%; in experiment [6] (setting [8]), 100% (active); in experiment [6] (at 50.0 µM) it was 99.4% (active).
For the compound `CCCC(C)NCCCCCNc1cc(OC)cc2cccnc12` (stereo not given), the growth inhibition in experiment [1] (setting [7]) is 3%; in experiment [1] (setting [8]), 60%; in experiment [1] (at 50.0 µM), 78.8% (active); in experiment [2] (setting [7]), 2%; in experiment [2] (setting [8]), 22%; in experiment [2] (at 50.0 µM), 48.5%. For the same compound, the growth inhibition in experiment [3] (setting [7]) is 25%; in experiment [3] (setting [8]) it was 62%; in experiment [3] (at 50.0 µM), 71.6% (active); in experiment [4] (setting [7]), 14%; in experiment [4] (setting [8]), 40%; in experiment [4] (at 50.0 µM) it was 42%. The growth inhibition in experiment [5] (setting [7]) is 19%; in experiment [5] (setting [8]), 61%; in experiment [5] (at 50.0 µM), 82.2% (active); in experiment [6] (setting [7]), -19%; in experiment [6] (setting [8]), 11%; in experiment [6] (at 50.0 µM), 76.5% (active).
Regarding `N#Cc1c(-c2ccc([N+](=O)[O-])cc2)c(C#N)c(=O)n(NS(=O)(=O)c2ccccc2)c1S`, the growth inhibition in experiment [1] (setting [7]) was 35%; in experiment [1] (setting [8]) it was 91% (active); in experiment [1] (at 50.0 µM), 51.8%; in experiment [2] (setting [7]), 15%; in experiment [2] (setting [8]) it was 81% (active); in experiment [2] (at 50.0 µM) it was 81.6% (active). Also, the growth inhibition was 17% in experiment [3] (setting [7]); 88% (active) in experiment [3] (setting [8]); 78% (active) in experiment [3] (at 50.0 µM); 46% in experiment [4] (setting [7]); 67% in experiment [4] (setting [8]); 40% in experiment [4] (at 50.0 µM). In addition, the growth inhibition is 46% in experiment [5] (setting [7]); 87% (active) in experiment [5] (setting [8]); 61.6% in experiment [5] (at 50.0 µM); 31% in experiment [6] (setting [7]); 81% (active) in experiment [6] (setting [8]); 78.8% (active) in experiment [6] (at 50.0 µM).
For `O=C1CSC(=S)N1/N=C/c1ccc(Cl)c([N+](=O)[O-])c1`, the growth inhibition is 28% in experiment [1] (setting [7]); 86% (active) in experiment [1] (setting [8]); 63.8% in experiment [1] (at 50.0 µM); 0% in experiment [2] (setting [7]); 40% in experiment [2] (setting [8]); 52.1% in experiment [2] (at 50.0 µM). Also, the growth inhibition is 2% in experiment [3] (setting [7]); 77% (active) in experiment [3] (setting [8]); 27.4% in experiment [3] (at 50.0 µM); -16% in experiment [4] (setting [7]); 40% in experiment [4] (setting [8]); -37.7% in experiment [4] (at 50.0 µM). The growth inhibition is -8% in experiment [5] (setting [7]); 46% in experiment [5] (setting [8]); 57.9% in experiment [5] (at 50.0 µM); 2% in experiment [6] (setting [7]); 91% (active) in experiment [6] (setting [8]); 61.2% in experiment [6] (at 50.0 µM).
Consider `CCCCCCCCCCC[N+]1(Cc2ccccc2)CC2CCN(Cc3ccccc3)CC2C1` (stereo not given), for which the growth inhibition is 97% (active) in experiment [1] (setting [7]); 100% (active) in experiment [1] (setting [8]); 99.5% (active) in experiment [1] (at 50.0 µM); 73% (active) in experiment [2] (setting [7]); 100% (active) in experiment [2] (setting [8]); 99.3% (active) in experiment [2] (at 50.0 µM). Further, the growth inhibition in experiment [3] (setting [7]) was 54%; in experiment [3] (setting [8]) it was 99% (active); in experiment [3] (at 50.0 µM), 99.6% (active); in experiment [4] (setting [7]) it was 95% (active); in experiment [4] (setting [8]), 99% (active); in experiment [4] (at 50.0 µM), 99.4% (active). The growth inhibition in experiment [5] (setting [7]) was 99% (active); in experiment [5] (setting [8]), 99% (active); in experiment [5] (at 50.0 µM) it was 99.5% (active); in experiment [6] (setting [7]), 97% (active); in experiment [6] (setting [8]) it was 99% (active); in experiment [6] (at 50.0 µM), 99.5% (active).
For the compound `Clc1ccc(CN2COc3c(cc(Cl)c4cccnc34)C2)c(Cl)c1`, the growth inhibition in experiment [1] (setting [7]) was 6%; in experiment [1] (setting [8]), 98% (active); in experiment [1] (at 50.0 µM), 23.6%; in experiment [2] (setting [7]), -20%; in experiment [2] (setting [8]), 91% (active); in experiment [2] (at 50.0 µM), 22.9%. Moreover, the growth inhibition was -1% in experiment [3] (setting [7]); 97% (active) in experiment [3] (setting [8]); -6.85% in experiment [3] (at 50.0 µM); -9% in experiment [4] (setting [7]); 97% (active) in experiment [4] (setting [8]); 46.1% in experiment [4] (at 50.0 µM). The growth inhibition in experiment [5] (setting [7]) is 0%; in experiment [5] (setting [8]), 98% (active); in experiment [5] (at 50.0 µM) it was 3%; in experiment [6] (setting [7]), 0%; in experiment [6] (setting [8]) it was 95% (active); in experiment [6] (at 50.0 µM), 1.4%.
`COc1cc(/C=C2/C(=O)N(C(=O)c3ccccc3O)N=C2C)cc(OC)c1OC`: the growth inhibition in experiment [1] (setting [7]) is -14%; in experiment [1] (setting [8]), 23%; in experiment [1] (at 50.0 µM), 64%; in experiment [2] (setting [7]), 9%; in experiment [2] (setting [8]), 35%; in experiment [2] (at 50.0 µM) it was 16.6%. Further, the growth inhibition in experiment [3] (setting [7]) was -8%; in experiment [3] (setting [8]), 28%; in experiment [3] (at 50.0 µM), 36.5%; in experiment [4] (setting [7]), -4%; in experiment [4] (setting [8]), 26%; in experiment [4] (at 50.0 µM) it was 26.4%. In addition, the growth inhibition is 12% in experiment [5] (setting [7]); 80% (active) in experiment [5] (setting [8]); 77.1% (active) in experiment [5] (at 50.0 µM); 20% in experiment [6] (setting [7]); 61% in experiment [6] (setting [8]); 39.2% in experiment [6] (at 50.0 µM).
On to `CN1C(=O)C(Cl)(C(Cl)(Cl)S(=O)(=O)O)C(=O)c2ccccc21` (stereo not given), for which the growth inhibition is -3% in experiment [1] (setting [7]); 95% (active) in experiment [1] (setting [8]); 42% in experiment [1] (at 50.0 µM); 1% in experiment [2] (setting [7]); 99% (active) in experiment [2] (setting [8]); 18.3% in experiment [2] (at 50.0 µM). The growth inhibition in experiment [3] (setting [7]) was 1%; in experiment [3] (setting [8]), 98% (active); in experiment [3] (at 50.0 µM), -8.1%; in experiment [4] (setting [7]), 3%; in experiment [4] (setting [8]), 96% (active); in experiment [4] (at 50.0 µM) it was 34.5%. Further, the growth inhibition is 0% in experiment [5] (setting [7]); 97% (active) in experiment [5] (setting [8]); 4.2% in experiment [5] (at 50.0 µM); -1% in experiment [6] (setting [7]); 97% (active) in experiment [6] (setting [8]); 27.5% in experiment [6] (at 50.0 µM).
Regarding `Oc1ccc(-c2nnc(-c3ccccc3)nn2)cc1`, the growth inhibition in experiment [1] (setting [7]) is -154%; in experiment [1] (setting [8]), -160%; in experiment [1] (at 50.0 µM), 56.4%; in experiment [2] (setting [7]) it was -48%; in experiment [2] (setting [8]), -53%; in experiment [2] (at 50.0 µM) it was 8.95%. Further, the growth inhibition in experiment [3] (setting [7]) was -66%; in experiment [3] (setting [8]), -63%; in experiment [3] (at 50.0 µM), -3.9%; in experiment [4] (setting [7]), -47%; in experiment [4] (setting [8]), -66%; in experiment [4] (at 50.0 µM), -52.5%. Further, the growth inhibition in experiment [5] (setting [7]) is -47%; in experiment [5] (setting [8]), -19%; in experiment [5] (at 50.0 µM), 58.5%; in experiment [6] (setting [7]), -121%; in experiment [6] (setting [8]) it was -147%; in experiment [6] (at 50.0 µM), -9.85%.
Take `O=C1C2CCCC3CCCC(C(=O)N1O)C32` (stereo not given): the growth inhibition in experiment [1] (setting [7]) was 89% (active); in experiment [1] (setting [8]), 96% (active); in experiment [1] (at 50.0 µM) it was 91.9% (active); in experiment [2] (setting [7]), 90% (active); in experiment [2] (setting [8]), 98% (active); in experiment [2] (at 50.0 µM) it was 93% (active). The growth inhibition is 70% (active) in experiment [3] (setting [7]); 94% (active) in experiment [3] (setting [8]); 93.5% (active) in experiment [3] (at 50.0 µM); 52% in experiment [4] (setting [7]); 69% in experiment [4] (setting [8]); 74.7% (active) in experiment [4] (at 50.0 µM). Moreover, the growth inhibition in experiment [5] (setting [7]) is 93% (active); in experiment [5] (setting [8]), 97% (active); in experiment [5] (at 50.0 µM), 92% (active); in experiment [6] (setting [7]), 87% (active); in experiment [6] (setting [8]), 97% (active); in experiment [6] (at 50.0 µM) it was 90.3% (active).
